Measured values reported in PubChem BioAssay AID624331 (National Center for Advancing Translational Sciences (NCATS), 2012).
Records with an inconclusive call do not appear. Where a call stands in place of a potency, no number is given. Calls of active or inactive are those of the source. Calls come from the whole dose curve; as a rule, active = well fitted activation curve with a large enough effect; inconclusive = small, poorly fitted or top-dose-only effect; inactive = no such curve, though single readings can be large or run the other way.

Assay: qHTS assay for re-activators of p53 using a Luc reporter: Hit Validation with no p53 Expressed
Details: p53-null cells, luciferase reporter counter-screen; series mostly up to 46.1 µM
Summary of the method: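 Without p53 expression, cells (1000/well, Opti-MEM + 10% FBS) were exposed 24 h at 37 deg C to compounds in a 1:5 series from 10 mM stock (top 46.1 µM in well). Luminescent signal read 10 min after Amplite addition; actives flag unspecific activation.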
With `CN(C)c1ccc(CNC2CC(C)(C)NC(C)(C)C2)cc1` the Potency was “inactive”.
In the case of `Cn1ncc(Cl)c(Oc2ccc(C(C)(C)C)cc2)c1=O`, the Potency is reported as “inactive”.
For `NNC(=O)c1cccc(COc2ccc(Br)cc2)c1`, the Potency was “inactive”.
For `CCOC(=O)N1CCN(S(=O)(=O)c2ccc(C(=O)NNc3nc4c(C)cc(C)cc4s3)cc2)CC1`, the Potency was “inactive”.
For `Cc1c(/C(O)=C2/C(=O)C(=O)N(CCN3CCOCC3)C2c2cccs2)cnn1-c1ccccc1` (centres undefined), the Potency was “inactive”.
With `CN(C)c1ccc(/C=N/Nc2nncc3ccccc23)cc1` the Potency was “inactive”.
In the case of `O=C(CC1CCCCC1)NCc1ccc(Cl)cc1`, the Potency is reported as “inactive”.
With `NNc1nc(-c2ccccc2)nc2sc3c(c12)CCCC3` the Potency was “inactive”.
For `CCOC(=O)c1[nH]nc(C(=O)c2ccc(Br)cc2)c1O`, the Potency was “inactive”.
In the case of `c1ccc2c(c1)CCN(c1nc3cc4c(cc3s1)OCO4)C2`, the Potency is reported as “inactive”.
In the case of `O=C(CCN1C(=O)/C(=C/c2ccccc2Cl)SC1=S)N1CCOCC1`, the Potency is reported as “inactive”.
For `N#C/C(=C\c1ccc(OCc2ccc(Br)cc2)cc1)C(=O)Nc1cccc(C(=O)O)c1`, the Potency was “inactive”.
In the case of `COCC(C)NC(=O)C1CC(=O)N(c2ccc(C)cc2)C1` (centres undefined), the Potency is reported as “inactive”.
For `Cc1ccsc1/C=N/Nc1nc2ccccc2[nH]1`, the Potency was “inactive”.
In the case of `O=C(/C=C\Nc1cccc(F)c1)c1ccc2c(c1)OCO2`, the Potency is reported as “inactive”.
With `COc1ccc2cc3c(N)nn(C(=O)c4ccc(Cl)c([N+](=O)[O-])c4)c3nc2c1` the Potency was “inactive”.
For `O=C(NNC(=O)C1CCCO1)c1ccccc1Cl` (centres undefined), the Potency was “inactive”.
With `O=C(Cc1ccccc1)Nc1ccc(NC(=O)c2cccnc2)cc1` the Potency was “inactive”.
For `Cc1ccccc1CSc1ncc(C#N)c(N)n1`, the Potency was “inactive”.
With `O=C(NCc1ccc(-c2nc3ccccc3s2)cc1)c1cc2ccccc2o1` the Potency was “inactive”.
For `CN(C)C(=O)c1ccc2c(c1[N+](=O)[O-])C(=O)c1ccccc1C2=O`, the Potency was “inactive”.
With `Clc1cccc(N/N=C(\Cc2nc3ccccc3[nH]2)c2ccccc2)c1` the Potency was “inactive”.
For `Cc1cc(C)nc(SCC(=O)OCC(=O)Nc2nc3ccccc3s2)n1`, the Potency was “inactive”.
For `C/C(=N\NC(=S)NC(C)C)c1ccc(Cl)s1`, the Potency was “inactive”.
For `O=C(O)/C=C/c1nc(-c2ccccc2)n2ccccc12`, the Potency was “inactive”.
For `O=c1oc(-c2ccc(O)c(O)c2)cc2cc(O)cc(O)c12`, the Potency was “inactive”.
In the case of `O=C(CCc1nc(-c2ccccc2F)no1)NC1CCCCCC1`, the Potency is reported as “inactive”.
With `O=C(CCS(=O)(=O)c1ccccc1)Nc1nc2c(s1)CCCC2` the Potency was “inactive”.
In the case of `O=C(/C=C/c1ccco1)Nc1ccc2nn(-c3ccccc3)nc2c1`, the Potency is reported as “inactive”.
For `CCCCC(=O)N1CCCC(C)C1` (centres undefined), the Potency was “inactive”.
In the case of `N#CCc1nc(CSc2nc3ccccc3s2)cs1`, the Potency is reported as “inactive”.
With `CCc1ccc(C(=O)Nc2nc3ccccc3[nH]2)cc1` the Potency was “inactive”.
With `CCc1ccc2c(CN(CC)Cc3nc4ccccc4c(=O)[nH]3)cc(=O)oc2c1` the Potency was “inactive”.
In the case of `O=c1c2ccccc2oc2nc(-c3ccco3)n(-c3ccccc3)c(=O)c12`, the Potency is reported as “inactive”.
With `CCc1ccc2[nH]c(=O)c(CN(CCN(CC)CC)C(=O)NC3CCCCC3)cc2c1` the Potency was “inactive”.
For `COc1ccc(C(C)(C)C)cc1NC(=O)Nc1ccc2c(c1)OCO2`, the Potency was “inactive”.
With `O=C(/C=C/c1cnc2ccccc2n1)NC12CC3CC(CC(C3)C1)C2` the Potency was “inactive”.
For `COc1ccc2oc(-c3cccc(NC(=O)CSc4ccc(Cl)cc4)c3)nc2c1`, the Potency was “inactive”.
With `Cc1cccc(NC(=O)Nc2ccc(C)cc2Br)c1` the Potency was “inactive”.
